mIDH1 inhibitor: inhibitors of human mutant IDH1 R132H; Potency, µM (top dose mostly 76.6 µM), without a hit: at the top dose activity change, negative = inhibition, actives largely listed as inhibitors; IDH1-R132H enzyme, NADPH consumption, diaphorase/resazurin fluorescence; O75874; 390,000 tested, 0.093% active; further: potency means the concentration at half of the fitted maximal effect; on the % scale 0 is the no-effect control and ±100 the full control effect; nearly all actives have a fitted effect of over 65% in size
Target sequence (O75874 whole entry R132H, stated change not applied): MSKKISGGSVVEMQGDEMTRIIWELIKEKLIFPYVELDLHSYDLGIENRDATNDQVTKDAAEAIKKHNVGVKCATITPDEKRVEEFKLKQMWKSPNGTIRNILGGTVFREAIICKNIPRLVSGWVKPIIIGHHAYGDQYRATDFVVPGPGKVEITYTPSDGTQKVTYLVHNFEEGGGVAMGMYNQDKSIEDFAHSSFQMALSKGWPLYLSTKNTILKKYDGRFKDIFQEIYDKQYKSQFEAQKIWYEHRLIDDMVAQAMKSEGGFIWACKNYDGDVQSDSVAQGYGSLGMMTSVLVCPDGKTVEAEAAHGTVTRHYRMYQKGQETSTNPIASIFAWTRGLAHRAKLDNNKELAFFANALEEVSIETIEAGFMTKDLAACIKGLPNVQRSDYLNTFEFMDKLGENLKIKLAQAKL
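IDH1-R132H (0.5 ug/mL dispensed) in pH 7.5 Tris buffer was preincubated 30 min with compound, then given a substrate mix of 0.016 mM NADPH and 2 mM alpha-KG for 80 min at room temperature; remaining NADPH was read by diaphorase/resazurin fluorescence.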
LDHA inh: inhibitors of human lactate dehydrogenase A | 480,000 tested, 0.15% active | activity change, % (values are at about 110 or 230 µM) | P00338 | purified LDHA, NADH/diaphorase-resazurin fluorescence; active compounds read low; in the data active means activity change below about -30%; inconclusive means mostly about -25% to -30%;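 further: plate controls were DMSO wells for no effect and wells without enzyme for full effect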
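Resorufin fluorescence (ex540/em590), read at 0 and 20 min after diaphorase/resazurin addition, reports the NADH left after a 5 min room-temperature reaction of 2 nM human LDH5 with 0.06 mM NADH and 0.2 mM pyruvate.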
aSyn rescue: alpha-synuclein toxicity inhibition in yeast; Potency, µM (titrated, usually from 46.1 µM), without a hit: top-dose growth rescue (activation), actives largely listed as activators; 370,000 tested, 0.14% active; AID 652106; Yeast expressing alpha-synuclein, growth rescue, BacTiter-Glo, 24 h; further: potency means the concentration at half of the fitted maximal effect; % of control where 0% means no effect; nearly all actives have a fitted effect of over 65% in size
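Screening used galactose-induced yeast with toxic alpha-synuclein levels, exposed to compound for 24 hr at 30 deg C. Cell growth, read with BacTiter-Glo luminescence, gave the measured signal.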
Abeta yeast res: restores growth of yeast expressing A-beta42 peptide; yeast expressing A-beta42, growth rescue, OD600, 48 h; response scale: 0% DMSO, 100% iron-clioquinol control; Potency, µM (top dose mostly 46.1 µM), actives largely listed as activators; 410,000 tested, 0.063% active; AID 1347071; further: potency means the concentration at half of the fitted maximal effect; nearly all actives have a fitted effect of over 55% in size
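Growth rescue measured by 600 nm absorbance after 48 h yeast culture at 30 C with compound. Values normalized between DMSO and an equimolar ferric chloride plus clioquinol control.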
FUS yeast rescue: suppressors of FUS proteinopathy in yeast. S. cerevisiae FUS-expressing, growth rescue, OD600, 24 h. Potency, µM (series often up to 76.6 µM), actives largely listed as activators. 390,000 tested, 0.24% active;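 further: potency means the concentration at half of the fitted maximal effect; plate controls were DMSO vehicle for no effect and reference control for full effect; nearly all actives have a fitted effect of over 55% in size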
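Quantitative HTS measuring growth restoration of FUS-toxic yeast. Galactose-induced cells (OD 0.005) were exposed 24hr at 30C to compounds at several concentrations, then absorbance at 600 nm was recorded.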
TDP43 rescue: inhibitors of TDP-43 toxicity in yeast; Potency, µM (series often up to 46.1 µM), for inactives: top-dose growth rescue (activation), actives largely listed as activators; TDP-43 expressing yeast growth rescue, BacTiter-Glo, 24 h; 410,000 tested, 1.8% active; further: potency means the concentration at half of the fitted maximal effect; % of control where 0% means no effect; nearly all actives have a fitted effect of over 50% in size
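In this qHTS, compounds that restore growth of yeast expressing TDP-43 appear as activators. Cells (OD600=0.02, galactose medium, raffinose-pregrown) are incubated with compound 24 hr at 30 deg C and growth is quantified by BacTiter-Glo.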
Active calls of the source: *; i = inactive; ? = inconclusive; . = not tested or not shown; ! = a repeat was not active; [ ] = another dose, or the depositor's remark. Shown are actives, neighbours in structure and some others; about 2% of the full set was active somewhere. Unless noted, the call rests on the fitted dose curve; in most records, active means well fitted curve in the direction sought with a large enough effect; inconclusive means small, poorly fitted or top-dose-only effect, or another doubt; inactive means no such curve, though single readings can be large; an effect the other way counts as inactive or inconclusive.

SMILES	mIDH1 inhibitor	LDHA inh	aSyn rescue	Abeta yeast res	FUS yeast rescue	TDP43 rescue
COC(=O)C1=C(C)N(c2cc(Cl)cc(Cl)c2)C(=O)C1	1%	-1	-1%	i	i	18µM*
c1ccc(-c2cc3c(N4CCN(c5ccccc5)CC4)ncnc3s2)cc1	-7%	-3	9%	i	i	28µM*
CCCCC(=O)NC(=S)Nc1cc([N+](=O)[O-])ccc1OC	-7%	-2	-15%	i	i	7.1µM*
COc1ccccc1NC(=O)COc1ccc(-c2nn(C)c(=O)c3ccccc23)cc1	2%	-7	0%	i	i	22µM*!
Cc1cc(S(=O)(=O)N2CCOC23CCN(C(=O)c2ccccc2C(F)(F)F)CC3)ccc1F	.	9	.	.	.	.
Nc1nc2ccccc2cc1C(=O)NCCCCc1ccccc1	.	-2	-40%	?	i	28µM*
Cc1ccc(C(=O)O/N=C(\N)c2ccc(Br)cc2)cc1	5%	-2	-24%	i	.	4µM*
C[C@H](CO)N1C[C@H](C)[C@@H](CN(C)C(=O)Nc2ccc(C(F)(F)F)cc2)Oc2c(NC(=O)C3CCCCC3)cccc2C1=O	-30%	3	-11%	i	?	?
O=C(Cc1ccc(OCC2CCCCC2)cc1)NO	.	-2	22µM*	.	.	.
CC(C)CCN1CCN(C(=O)CCCc2ccccc2)CC1	.	2	.	.	.	.
Oc1ccccc1N=Nc1ccccc1O	2%	5	13µM*	?	i	?
COc1ccc(NC(=O)N(C)[C@H]2C[C@H]3c4[nH]c5ccccc5c4CCN3C[C@H]2[C@H](C)O)cc1	-2%	-25	?	i	i	1%
O=C1C(=O)c2c(ccc3ccccc23)-c2ccccc21	12%	37	-27%	i	i	2µM*
CCOC(=O)c1c(C)nc(C(Cl)(Cl)Cl)nc1N	0%	-3	0%	i	i	11µM*
Cc1cc(C)c(-c2csc(NC(=O)C3=COCCO3)n2)c(C)c1	-1%	2	-4%	i	i	?
COc1cccc(NC(=O)CN(C)CC(=O)Nc2ccc(C)cc2)c1	.	-2	.	.	.	.
CC(C)C1C(=O)N(Cc2cn(CCC3OCCCO3)nn2)CCS(=O)(=O)N1Cc1ccc(-c2ccc(Cl)cc2)cc1 (configuration not stated)	-6%	-1	-1%	i	i	16%
COc1cccc(CNC(=O)c2nn(C)c3c2CSc2ccccc2-3)c1	-20%	-13	.	i	?	18µM*
Cc1cccc(OCCOc2ccc3ccc(=O)oc3c2)c1	.	11	.	.	.	.
Oc1c(C(c2ccccn2)N2CCC(Cc3ccccc3)CC2)cc(Cl)c2cccnc12 (configuration not stated)	-12%	-2	-4%	i	25µM*	19%[9.22 µM]
COc1ccc2nc(/C=C/c3cccc(F)c3)sc2c1	.	16	.	.	.	.
COc1ccc(/C=C2\Oc3cc(OS(=O)(=O)c4ccccc4)ccc3C2=O)cc1	.	2	.	.	.	.
COc1cc(Br)c(/C=C/C(=O)O)cc1OC	.	4	.	.	.	.
CCc1nc(NC(=O)c2ccc(C#N)cc2)sc1C	.	0	.	.	.	.
CCCNC(=O)c1csc(Nc2cccc3ccccc23)n1	-15%	-13	-34%	i	i	32µM*
SMILES	mIDH1 inhibitor	LDHA inh	aSyn rescue	Abeta yeast res	FUS yeast rescue	TDP43 rescue
Cc1cc(C)n2nc(-c3cnn(C)c3C(F)(F)F)cc2n1	2%	2	3%	i	i	13µM*
COc1ccc(NC(=O)c2nn(C)c3c2CSc2ccc(C)cc2-3)cc1OC	-4%	-8	.	i	i	22µM*
Cc1cccc(C(=O)c2c(C)c(CCC#N)n3ccccc23)c1	.	-2	.	.	.	.
O=C1C(Cc2ccccc2)Nc2ncnc(N3CCN(c4ccccc4)CC3)c2N1Cc1ccccc1 (configuration not stated)	-6%	1	6%	i	i	-1%
CCOC(=O)N/N=C/c1ccc(C)o1	7%	-9	1%	i	i	-9%
COc1cc(C2C(C#N)=C(SCc3ccccc3)NC3=C2C(=O)CCC3)cc(OC)c1OC (configuration not stated)	.	17	.	.	.	.
COc1ccc(CC(=O)Nc2sc3c(c2C(N)=O)CCCC3)cc1	0%	-3	-7%	i	i	-5%
Cc1nn(C)c(C(=O)Nc2ccn(Cc3c(F)c(F)cc(F)c3F)n2)c1[N+](=O)[O-]	2%	-3	7%	i	.	7.9µM*
Cc1nn(-c2ccccc2)c(OC(=O)c2cccs2)c1S(=O)(=O)c1ccc([N+](=O)[O-])cc1	6%	1	-2%	i	40µM*	-31%
O=C1CC(c2ccco2)c2ccc3ccccc3c2N1 (configuration not stated)	3%	-5	5%	i	i	13µM*
Cc1ccc(C2=CC(c3ccccc3C)n3c(nc4ccccc43)N2)cc1 (configuration not stated)	14%	-7	.	i	i	10µM*
COC(=O)c1cc2oc3ccccc3c2n1Cc1ccc(C)cc1	.	-7	.	i	i	8%
Cc1nc(-c2ccccc2Cl)sc1C(=O)N[C@@H](C)C(=O)O	.	0	.	.	.	.
O=C(Nc1cccc(NC(=O)c2ccccc2)n1)c1ccccc1	-3%	-13	-11%	i	i	11µM*
O=C(Nc1ccc(OC(F)F)cc1)c1nc(S(=O)(=O)Cc2ccc(F)cc2)ncc1Cl	.	0	.	.	.	.
CCC(=O)Nc1sc2c(c1C#N)CC(C)(CC)OC2 (configuration not stated)	-9%	0	.	i	i	11µM*
O=C1C(=Cc2cn(-c3ccccc3)nc2-c2ccc(OCc3ccccc3F)cc2)SC(=S)N1CCS(=O)(=O)O	.	-34*	-4%	i	?	-1%
COc1ccc(NC(=O)c2ccc(C3Nc4ccccc4S(=O)(=O)N3)cc2)cc1OC (configuration not stated)	.	41	.	.	.	.
CCn1c(SCc2cc3c(cc2Br)OCCO3)nc2cc(S(N)(=O)=O)ccc21	.	3	.	.	.	.
COC(=O)[C@]1(CC(C)C)N[C@H](c2ccc(-c3ccc(F)cc3)c(OC)c2)[C@@H]2C(=O)N(C)C(=O)[C@@H]21	-7%	6	-7%	i	28µM*	30%
COC(=O)c1ccc(/C=C/C(=O)O)cc1	-5%	-6	-7%	i	i	35µM*
CC(=O)/C(=C/c1ccccc1)C(=O)Nc1ccccc1C	5%	-6	?	i	i	2.5µM*

Bioassay records (PubChem)
